According to PubChem BioAssay (Tox21):
Values without a mark were called inactive. Results filed as inconclusive are left out. Where a call stands in place of a potency, no number is given. Calls of active or inactive are those of the source. Unless noted, calls follow the shape of the dose curve; as a rule, active = well fitted curve in the direction sought with a large enough effect in the repeat runs; inconclusive = weak or mixed curves; inactive = no such curve, though single readings can be large; an effect the other way counts as inactive or inconclusive.

Key:
[1] = qHTS assay to identify small molecule agonists of the RXR signaling pathway - cell viability counter screen (AID 1159529);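 also: HEK 293T cells carrying an RXR-alpha UAS beta-lactamase reporter; nearly all actives have a fitted effect of over 50% in size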
How it was run: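 Steps: seed RXR-alpha-UAS-bla HEK 293T cells in assay medium containing 2% charcoal-stripped FBS; incubate 5 hr; add compounds in DMSO; incubate 16 hr at 37 C; after the bla read, add CellTiter-Glo and read luminescence at 30 min.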

[2] = qHTS assay to identify small molecule antagonists of the retinoid acid receptor (RAR) signaling pathway - cell viability counter screen (AID 1159551); also: nearly all actives have a fitted effect of over 35% in size
How it was run: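 Seed C3RL4 cells; next day add compound, then retinol to 1 uM final; incubate 6 h at 37 C; add CellTiter-Glo; read luminescence after 30 min at RT.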

[3] = qHTS assay to identify small molecule antagonists of the retinoic acid receptor (RAR) signaling pathway (AID 1159552; also: nearly all actives have a fitted effect of over 50% in size)
How it was run: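 Retinol at 1 uM final stimulated RARE-luciferase expression in C3RL4 cells exposed to test compounds for 6 hr at 37 C. Reduced luminescence, read 30 min after detection reagent, indicated pathway antagonism.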

[4] = qHTS assay to identify small molecule agonists of the retinoic acid receptor (RAR) signaling pathway (AID 1159553)
How it was run: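 Activation of retinol signaling was monitored via a RARE luciferase reporter in C3RL4 cells. After 6 hr compound treatment at 37 C, detection reagent was added for 30 min at room temperature before luminescence reading.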

[5] = qHTS assay to identify small molecule antagonists of the estrogen related receptor (ERR) signaling pathway from Tox21 library - cell viability counter screen (AID 1224834); also: nearly all actives have a fitted effect of over 30% in size
How it was run: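 CellTiter-Fluor fluorescence measured; ERR cells; 17.5 h compound incubation at 37 C; 30 min reagent step.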

[6] = molecular target: Luciferin 4-monooxygenase (Photinus pyralis) (UniProt P08659); assay: qHTS assay to identify small molecule inhibitors of firefly luciferase (AID 1224835); also: nearly all actives have a fitted effect of over 25% in size
How it was run: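 Biochemical qHTS: compounds run as interplate titrations against purified firefly enzyme, with D-luciferin and ATP each at its KM concentration. Light output recorded by CCD imaging.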

[7] = qHTS assay to identify small molecule agonists of the constitutive androstane receptor (CAR) signaling pathway - cell viability counter screen (AID 1224836); also: nearly all actives have a fitted effect of over 45% in size
How it was run: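 Cells were seeded and incubated 4 hrs. Compounds were added across 15 concentrations together with PK11195 at 0.75 uM final. Plates were incubated 23 hrs at 37 C. CellTiter-Fluor was added and fluorescence measured.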

[8] = qHTS assay to identify small molecule antagonists of the constitutive androstane receptor (CAR) signaling pathway - cell viability counter screen (AID 1224837); also: nearly all actives have a fitted effect of over 45% in size
How it was run: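 Using CellTiter-Fluor, viability is scored in HepG2 cells stably carrying hCAR and a 2.2kb CYP2B6 reporter after 23 hr compound exposure across 15 concentrations, with CITCO present at 50 nM.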

[9] = molecular target: Nuclear receptor subfamily 1 group I member 3 (Homo sapiens) (UniProt Q14994); assay: qHTS assay to identify small molecule antagonists of the constitutive androstane receptor (CAR) signaling pathway (AID 1224838);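 also: HepG2 cells stably expressing hCAR with CYP2B6 luciferase reporter stimulated by CITCO; nearly all actives have a fitted effect of over 40% in size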
How it was run: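 Reporter luminescence was quantified after 24 h exposure of hCAR/CYP2B6-2.2kb double-stable HepG2 cells to compounds at 15 concentrations in the presence of 50 nM CITCO final.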

[10] = molecular target: Nuclear receptor subfamily 1 group I member 3 (Homo sapiens) (UniProt Q14994); assay: qHTS assay to identify small molecule agonists of the constitutive androstane receptor (CAR) signaling pathway (AID 1224839);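 also: HepG2 cells stably carrying human CAR and a CYP2B6 luciferase reporter; nearly all actives have a fitted effect of over 15% in size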
How it was run: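 Cells were plated and incubated 4 hrs, then dosed with compounds at 15 concentrations. PK11195 was added to 0.75 uM final. After 24 hrs at 37 C, luciferase luminescence was measured.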

[11] = qHTS assay to identify small molecule antagonists of the estrogen related receptor signaling pathway with the pleiotropic PPARgamma coactivator (PGC) from Tox21 10K library - cell viability counter screen (AID 1224840; active = well fitted cell-killing curve with a large enough effect in the repeat runs, not every such curve was filed as active; also: nearly all actives have a fitted effect of over 40% in size)
How it was run: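 Here the PGC/ERR cells serve as a cytotoxicity control: they are exposed to compounds for 17.5 hours at 37 C, and live-cell signal is quantified using CellTiter-Fluor fluorescence.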

[12] = molecular target: Thyrotropin receptor (Homo sapiens) (UniProt P16473); assay: qHTS assay to identify small molecule agonists of the thyroid stimulating hormone receptor (TSHR) signaling pathway (AID 1224843; calls by dose curve; also: nearly all actives have a fitted effect of over 45% in size)
How it was run: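 Steps: seed 800 TSHR-HEK293 cells per well; add test compound and hold 30 min at ambient temperature; dispense cAMP-d2 then anti-cAMP cryptate; incubate 1 h at ambient; measure fluorescence intensity.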

[13] = qHTS assay to identify small molecule agonists of the hypoxia (HIF-1) signaling pathway - cell viability counter screen (AID 1224844; calls by dose curve; also: nearly all actives have a fitted effect of over 50% in size)
How it was run: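 Multiplexed with the HRE beta-lactamase assay, this viability read used CellTiter-Glo luminescence (30 min, RT) on HRE-bla ME-180 cells treated 17 hrs with compounds in 0.5% dialyzed FBS medium.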

[14] = qHTS assay to identify small molecule agonists of H2AX (AID 1224845; active = well fitted activation curve with a large enough effect in the signal ratio in the repeat runs, not every such curve was filed as active; the % refers to the signal ratio)
How it was run: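 Wild-type CHO-K1 cells, plated overnight, exposed 3hr at 37C to 15 concentrations (0.76% DMSO final). Lysed, then HTRF anti-pH2AX (S139) cryptate and anti-H2AX-d2 antibodies, 24 hr room temperature; 665/620 nm emission read.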

[15] = qHTS assay to identify small molecule agonists of the hypoxia (HIF-1) signaling pathway (AID 1224846; active = well fitted activation curve with a large enough effect in the signal ratio in the repeat runs, not every such curve was filed as active; the % refers to the signal ratio)
How it was run: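 Hypoxia-pathway activation was scored as increased beta-lactamase from an HRE-controlled reporter in ME-180 cells; plated at 2,000 cells per well with 0.5% dialyzed FBS, they were exposed 17 hrs to compounds and then given CCF4-AM.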

[16] = qHTS assay to identify small molecule agonists of H2AX - cell viability counter screen (AID 1224847; calls by dose curve; also: top concentration of the series differs between compounds; nearly all actives have a fitted effect of over 30% in size)
How it was run: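 Cytotoxicity counter screen in wild-type CHO-K1 cells: a 3 hr compound treatment at 37C across 15 concentrations, followed by CellTiter-Glo luminescence to gauge viable cells.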

[17] = qHTS RealTime-Glo MT Cell Viability Assay in HepG2 cells - 24 hour (AID 1224867); also: nearly all actives have a fitted effect of over 50% in size
How it was run: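 qHTS, HepG2, 600 cells/well, RealTime-Glo (NanoLuc + prosubstrate) added with cells; 5 h preincubation; DMSO compound addition; 37 C; luminescence at 0/8/16/24/32/40 h.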

[18] = qHTS assay to identify small molecule antagonists of the estrogen related receptor (ERR) signaling pathway from Tox21 library (AID 1224848)
How it was run: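 Luminescent reporter read-out (ONE-Glo) from NTP's ERR cell line after 18 h treatment at 37 C with DMSO-dissolved Tox21 compounds; cells pre-plated 6 h beforehand at 2,000 per well.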

[19] = qHTS assay to identify small molecule agonists of the estrogen related receptor (ERR) signaling pathway from Tox21 library (AID 1224849; calls by dose curve; also: nearly all actives have a fitted effect of over 15% in size); conditions: ERR reporter cell line, ONE-Glo luciferase, 18 h; at 92.4 µM (top of the series) unless noted
How it was run: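 Six hours post-seeding at 37 C/5% CO2, ERR cells receive DMSO-solubilised compounds; after 18 h at 37 C, ONE-Glo reagent is applied and luminescence recorded.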

Luciferin 4-monooxygenase (Photinus pyralis), sequence (P08659 whole entry, looked up): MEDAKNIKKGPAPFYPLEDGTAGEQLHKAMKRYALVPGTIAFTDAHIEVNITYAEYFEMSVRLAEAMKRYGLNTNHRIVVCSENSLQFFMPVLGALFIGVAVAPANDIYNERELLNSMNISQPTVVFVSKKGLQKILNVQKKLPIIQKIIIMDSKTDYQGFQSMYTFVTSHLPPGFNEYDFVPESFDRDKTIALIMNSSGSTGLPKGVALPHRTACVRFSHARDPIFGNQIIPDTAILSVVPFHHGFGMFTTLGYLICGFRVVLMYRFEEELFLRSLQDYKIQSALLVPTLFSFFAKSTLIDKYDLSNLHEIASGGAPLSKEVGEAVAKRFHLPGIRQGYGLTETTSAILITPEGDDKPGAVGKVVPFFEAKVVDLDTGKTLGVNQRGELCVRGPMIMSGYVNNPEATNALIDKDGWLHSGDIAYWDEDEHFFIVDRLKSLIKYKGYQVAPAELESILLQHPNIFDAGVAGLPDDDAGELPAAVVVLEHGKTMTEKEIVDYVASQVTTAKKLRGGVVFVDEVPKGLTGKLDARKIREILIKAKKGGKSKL
Thyrotropin receptor (Homo sapiens), sequence (P16473 whole entry, looked up): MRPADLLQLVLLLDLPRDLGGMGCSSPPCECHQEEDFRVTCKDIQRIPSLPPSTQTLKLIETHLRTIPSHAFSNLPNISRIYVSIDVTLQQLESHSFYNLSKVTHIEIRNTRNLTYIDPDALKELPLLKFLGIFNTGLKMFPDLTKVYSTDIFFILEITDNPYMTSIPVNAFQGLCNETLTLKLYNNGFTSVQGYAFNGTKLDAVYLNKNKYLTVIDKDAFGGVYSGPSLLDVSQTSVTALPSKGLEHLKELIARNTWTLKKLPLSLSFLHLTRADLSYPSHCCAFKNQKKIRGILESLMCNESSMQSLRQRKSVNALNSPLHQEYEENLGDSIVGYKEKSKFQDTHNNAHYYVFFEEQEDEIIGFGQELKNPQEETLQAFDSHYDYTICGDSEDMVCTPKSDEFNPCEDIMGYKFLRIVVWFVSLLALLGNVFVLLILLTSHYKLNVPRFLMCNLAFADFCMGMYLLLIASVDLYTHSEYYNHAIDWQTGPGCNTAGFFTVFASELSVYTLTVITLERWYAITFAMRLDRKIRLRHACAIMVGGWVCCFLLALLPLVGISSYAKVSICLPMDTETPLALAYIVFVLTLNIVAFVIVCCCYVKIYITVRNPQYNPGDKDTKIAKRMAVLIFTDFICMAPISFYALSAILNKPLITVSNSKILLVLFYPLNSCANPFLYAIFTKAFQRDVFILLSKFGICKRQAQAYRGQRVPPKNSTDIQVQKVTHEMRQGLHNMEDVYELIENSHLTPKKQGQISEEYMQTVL
Nuclear receptor subfamily 1 group I member 3 (Homo sapiens), sequence (Q14994 whole entry, looked up): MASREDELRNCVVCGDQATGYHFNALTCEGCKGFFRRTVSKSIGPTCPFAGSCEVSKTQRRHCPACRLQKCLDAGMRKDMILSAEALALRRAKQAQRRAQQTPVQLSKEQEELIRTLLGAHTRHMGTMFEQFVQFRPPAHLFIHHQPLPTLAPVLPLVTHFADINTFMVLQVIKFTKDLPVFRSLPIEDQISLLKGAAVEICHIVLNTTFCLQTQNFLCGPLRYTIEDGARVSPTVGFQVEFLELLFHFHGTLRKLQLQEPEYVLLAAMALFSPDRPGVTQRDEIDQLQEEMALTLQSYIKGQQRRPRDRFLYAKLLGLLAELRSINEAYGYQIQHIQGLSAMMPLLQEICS

Structure (SMILES) | outcome [1] | outcome [2] | outcome [3] | Potency [4] | outcome [5] | Potency [6] | outcome [7] | outcome [8] | Potency [9] | Potency [10] | outcome [11] | outcome [12] | outcome [13] | outcome [14] | outcome [15] | outcome [16] | outcome [17] | Potency [18] | activity change, positive = activation [19]
O=[N+]([O-])c1c(Cl)cc(Cl)cc1Cl | inactive | inactive | inactive | inactive | inactive | inactive | inactive | inactive | inactive | inactive | inactive | inactive | inactive | inactive | inactive | inactive | inactive | – | –
CC1(C)[C@H]2CC[C@](C)(C2)[C@H]1O | inactive | inactive | inactive | inactive | inactive | inactive | inactive | inactive | inactive | inactive | inactive | inactive | inactive | inactive | inactive | inactive | inactive | – | –
CCCCOC(=O)C(C)O (configuration not stated) | inactive | inactive | inactive | inactive | inactive | inactive | inactive | inactive | inactive | inactive | inactive | inactive | inactive | inactive | inactive | inactive | inactive | – | –
CC(C)Nc1ccccc1 | inactive | inactive | inactive | inactive | inactive | inactive | inactive | inactive | inactive | inactive | inactive | inactive | inactive | inactive | inactive | inactive | inactive | – | –
CC1(C)O[C@H]2CC(=O)OC[C@]23[C@H]2CC[C@@]4(C)[C@H](c5ccoc5)OC(=O)[C@H]5O[C@]54[C@]2(C)C(=O)C[C@@H]13 | inactive | inactive | inactive | inactive | inactive | inactive | inactive | inactive | inactive | inactive | inactive | inactive | inactive | inactive | inactive | inactive | inactive | – | –
CCCCOCCOC(=O)COc1ccc(Cl)cc1Cl | inactive | inactive | inactive | inactive | inactive | inactive | inactive | inactive | inactive | inactive | inactive | inactive | inactive | inactive | inactive | inactive | inactive | – | –
C[Si]1(C)O[Si](C)(C)O[Si](C)(C)O[Si](C)(C)O[Si](C)(C)O1 | inactive | inactive | inactive | inactive | inactive | inactive | inactive | inactive | inactive | inactive | inactive | inactive | inactive | inactive | inactive | inactive | inactive | – | –
Cn1c(=O)c2c(ncn2CCO)n(C)c1=O | inactive | inactive | inactive | inactive | inactive | inactive | inactive | inactive | inactive | inactive | inactive | inactive | inactive | inactive | – | – | inactive | – | –
Cc1ccc(N)cc1S(=O)(=O)O | inactive | inactive | inactive | inactive | inactive | inactive | inactive | inactive | inactive | inactive | inactive | inactive | inactive | inactive | inactive | inactive | inactive | – | –
O=C(CCCCC(=O)Nc1c(I)cc(I)c(C(=O)O)c1I)Nc1c(I)cc(I)c(C(=O)O)c1I | inactive | inactive | inactive | inactive | inactive | inactive | inactive | inactive | inactive | inactive | inactive | inactive | inactive | – | – | inactive | inactive | 21.1 µM (active) | -37% [at 42.5 µM]
CC(C)OC(=O)CCC(=O)OC(C)C | inactive | inactive | inactive | inactive | inactive | inactive | inactive | inactive | inactive | inactive | inactive | inactive | inactive | inactive | inactive | inactive | inactive | – | –
N#Cc1cscn1 | inactive | inactive | inactive | inactive | inactive | inactive | inactive | inactive | inactive | inactive | inactive | inactive | inactive | inactive | inactive | inactive | inactive | – | –
CC12CCC(C1)C(C)(C)C2O (configuration not stated) | inactive | inactive | inactive | inactive | inactive | inactive | inactive | inactive | inactive | inactive | inactive | inactive | inactive | inactive | inactive | inactive | inactive | – | –
NCC1(Cc2noc(=O)[nH]2)CCCCC1 | inactive | inactive | inactive | inactive | inactive | inactive | inactive | inactive | inactive | inactive | inactive | inactive | inactive | inactive | inactive | inactive | inactive | – | –
CCCC(=O)Nc1ccc(OCC(O)CNC(C)C)c(C(C)=O)c1 (configuration not stated) | inactive | inactive | inactive | inactive | inactive | inactive | inactive | inactive | inactive | inactive | inactive | inactive | inactive | inactive | – | inactive | inactive | – | –
